Bioassay records from PubChem.
Shown are actives, neighbours in structure and some others; about 7.6% of the full set was active somewhere.
Cy5 interf NS3h: counter-screen for HCV NS3 helicase inhibitors: fluorescence interference; Cy5-dT15 DNA with NS3h; actives lie on both sides; signal over control mean, under 1 quenches; AID 720488; fluorescence interference ratio at 100 µM; hit rate 6% among 16,000;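 active means compound fluorescence over control fluorescence at most 0.8, a quencher, or at least a set upper limit, an enhancer; inactive means ratio between 0.8 and the set upper limit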
NS3h inh CB: blocks HCV NS3 helicase binding to DNA | AID 687043 | NS3h Cy5-dT15 DNA binding, fluorescence polarization | inhibition, % at 100 µM | hit rate 1.6% among 16,000;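 active means inhibition above the average over every tested compound plus 3 SD, cut at about 40% in these data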
Hits are given with their value; n = inactive.

SMILES | Cy5 interf NS3h | NS3h inh CB
COC(=O)CNC(=O)C1COc2ccccc2O1 (stereo not drawn) | 1.23 | n
CC12c3ccccc3C(c3ccccc31)C1C(=O)N(c3cccc([N+](=O)[O-])c3)C(=O)C12 (stereo not drawn) | n | n
Cc1ccc(C(=O)O/N=C(/N)c2cccnc2)cc1[N+](=O)[O-] | 0.662 | n
CC1CCN(S(=O)(=O)c2ccc(NC(=O)c3ccc(-c4ccccc4)cc3)cc2)CC1 | 1.36 | n
O=C(O)C(Cc1ccccc1)n1c(O)c(C=C2C=Nc3ccccc32)sc1=S (stereo not drawn) | n | n
O=C1/C(=C/c2ccc(I)o2)SC(=S)N1c1ccccc1 | 0.69 | n
N=C(SC1CC(=O)N(c2cccc3ccccc23)C1=O)N1N=C(c2cccs2)CC1c1ccc(Br)cc1 (stereo not drawn) | n | n
OC(=Cc1nc2ccccc2nc1C=C(O)c1ccccc1)c1ccccc1 | n | n
COc1ccc(C(=O)N/C(=C\c2ccc(OC)c(OC)c2)C(=O)N2CCN(C)CC2)cc1 | n | n
O=C(N/N=C\c1ccc(O)c([N+](=O)[O-])c1)/C(=C\c1ccc2c(c1)OCO2)NC(=O)c1ccccc1 | n | n
O=C1CCC(=O)N1CNc1ccc(F)cc1 | n | n
COc1ccccc1NC(=O)CN1C(=O)/C(=C\c2cc(OC)c(OC)c(OC)c2)SC1=S | n | n
COc1ccccc1C=C1C(=O)NC(=S)N(c2ccccc2F)C1=O | n | n
COC(=O)C1=C(C(=O)OC)SC(=C2C(=S)C(C)(C)N(C(=O)c3cccc([N+](=O)[O-])c3)c3ccc(OC)cc32)S1 | 0.53 | n
COc1ccc(N(CC(=O)Nc2ccc(OC)c(OC)c2)S(C)(=O)=O)cc1 | n | n
COC(=O)c1ccccc1NC(=O)Cn1cnc([N+](=O)[O-])n1 | 0.69 | n
COc1cccc(OCCOc2ccc(/C=C3/SC(=S)N(c4ccccc4)C3=O)cc2)c1 | n | n
OCC#CC(O)(c1ccc(F)cc1)c1ccc(F)cc1 | n | n
CCN(C(=O)c1ccccc1Cl)c1ccccc1 | 0.67 | n
COc1ccc(C2Nc3ccccc3C(=O)N2Cc2ccccc2)cc1Cn1nc(C)c([N+](=O)[O-])c1C (stereo not drawn) | n | n
O=C(CSc1nnc(-c2ccc(Br)cc2)o1)NCc1ccccc1 | n | n
CCC(=O)NC(=O)NC(Cc1ccccc1)Cc1ccccc1 | n | n
O=P(O)(O)CP(=O)(c1ccccc1)c1ccccc1 | 0.76 | n
NS(=O)(=O)c1ccc(-c2ccc(/C=C3/C(=O)NN(c4cccc(Cl)c4)C3=O)o2)cc1 | n | n
COc1cc(NC(=O)c2cccc([N+](=O)[O-])c2)ccc1NC(=O)c1ccco1 | 0.73 | n
SMILES | Cy5 interf NS3h | NS3h inh CB
O=C(Nc1c(C(=O)N2CCCCCC2)cnn1-c1ccccc1)c1cccc(F)c1 | 1.27 | n
Oc1[nH]c2ccccc2c1C1=NCCC1 | n | n
Cc1[nH]n(-c2ccccc2)c(=S)c1C=Nc1ccccc1O | n | n
CN(C)c1ccc(/C=N\N2C(=O)/C(=C/c3ccc(N(C)C)cc3)SC2=S)cc1 | n | n
COc1ccc(CN2CCN(S(C)(=O)=O)CC2)cc1OCc1ccccc1 | n | n
COCC(=O)Nc1nc2ccccc2s1 | 0.67 | n
Cc1ccccc1C(=O)Nc1cccc(NC(=O)c2ccc(Cl)c([N+](=O)[O-])c2)c1 | 0.71 | n
O=C1Nc2ccc([N+](=O)[O-])cc2C1=Nc1ccc(-c2ccc(N=C3C(=O)Nc4ccc([N+](=O)[O-])cc43)cc2)cc1 | 0.77 | n
O=C(Nc1ccc(Cl)cc1Cl)c1ccccc1F | n | n
CN(C)/C=C/C=C1C(=O)OC(C)(C)OC1=O | n | n
O=C(Nc1cccnc1)c1cccc(Cl)c1Cl | 0.72 | n
CCc1ccc(NC(=O)C(=O)NCCc2ccc(F)cc2)cc1 | 0.69 | n
O=C(NC(CO)C(O)c1ccc([N+](=O)[O-])cc1)c1ccc2ccccc2n1 (stereo not drawn) | 0.62 | n
CC(=O)Oc1ccc(-c2cccc(C(=O)NC(CO)C(O)c3ccc([N+](=O)[O-])cc3)c2)cc1 (stereo not drawn) | n | n
O=C(Nc1ccc(Nc2ccccc2)cc1)c1cccc(Br)c1 | n | n
COc1cc(C=C2C(=O)N(C)C(=O)N(C)C2=O)ccc1OCc1ccccc1Cl | n | n
COc1ccc(CN2CCN(Cc3cccc(C)c3)CC2)c(OC)c1 | n | n
C=CCNC(=O)c1ccc(-c2ccc([N+](=O)[O-])cc2)o1 | n | n
Cc1ccc(S(=O)(=O)NC(=NC(Cc2ccccc2)C(=O)O)c2ccccc2)cc1 (stereo not drawn) | 0.74 | n
Cc1ccccc1/C=N\N=C1\NC(=O)C(Cc2cccc([N+](=O)[O-])c2)S1 (stereo not drawn) | 1.3 | n
O=C(Nc1ccc(S(=O)(=O)N2CCCCCC2)cc1)C(F)(F)F | 0.766 | n
Cc1ccc(N=Cc2ccc([N+](=O)[O-])s2)c(C)c1 | 0.8 | n
CN1C(=O)/C(=C\c2ccsc2)SC1=S | 0.692 | n
Cc1cccc(N2C(=O)NC(=O)/C(=C\c3ccc(OCc4cccc(C(=O)O)c4)cc3)C2=O)c1 | 1.28 | n
Cc1ccc(CNC(=O)C(=O)NCc2ccccc2)cc1 | 1.25 | n
SMILES | Cy5 interf NS3h | NS3h inh CB
COc1cc(NC(=O)c2cc3n(n2)C(C(F)(F)F)CC(c2ccc(Cl)cc2)N3)cc(OC)c1OC (stereo not drawn) | n | n
Cc1ccc(-c2nnc(Nc3ccc4c(c3)nc(C)n4C)c3ccccc23)cc1 | 0.71 | n
Cc1ccc(N2C(=O)/C(=C/c3ccc(OCc4cccc(C(=O)O)c4)cc3)C(=O)NC2=S)cc1 | n | n
O=C(CCCN1C(=O)c2ccccc2C1=O)Nc1ccccc1C(=O)N1CCOCC1 | n | n
CC(=O)Nc1ccc(S(=O)(=O)N/N=C(/C)c2cccs2)cc1 | n | n
COc1ccc(NC(=O)CN(c2ccc(C)cc2)S(=O)(=O)c2ccc(OC)c(OC)c2)c(OC)c1 | n | n
O=C(NCC1CCCO1)c1nc2nc(-c3ccccc3)cc(C(F)(F)F)n2n1 (stereo not drawn) | n | n
CC(=O)c1c(C(C)=O)c(C)n(-c2cc(C)cc(C)c2)c1C | n | n
C/C(CN1C(=O)c2ccccc2C1=O)=N/NC(=O)c1cccc(Cl)c1 | n | n
COc1cc(Br)c(/C=C2\C(=O)NC(=O)N(c3ccc(C)cc3)C2=O)cc1OC | n | n
O=C1NC(=S)N(c2ccccc2F)C(=O)/C1=C/c1ccc(OCc2cccc(C(=O)O)c2)cc1 | n | 50
COc1ccc2c(Cl)c(C(=O)Nc3ccc(N4CCOCC4)cc3)sc2c1 | n | n
CCOC(=O)c1c(NC(=O)c2cncc(Br)c2)sc(C)c1C | n | n
Cc1c(Cl)cccc1NC(=O)c1cc2nc(-c3cccs3)cc(C(F)(F)F)n2n1 | n | n
O=S(=O)(c1cccc2ccccc12)n1cnc2ccccc21 | n | n
CC(C)(C)C(=O)/C=C(/O)C(=O)NCc1ccccc1 | n | n
Cc1ccc(-c2[nH]n3c(=O)cc(-c4ccccc4)nc3c2C)cc1 | n | n
COc1cc(/C=C2\C=C(c3ccc(Br)cc3)OC2=O)ccc1OC(C)=O | n | n
Cc1cccc(C(=O)Oc2ccc(/C=C3/SC(=S)N(c4ccccc4)C3=O)cc2)c1 | n | n
O=C(O)[C@@H]1C2CCCCC2=C2CCCCC2[C@@H]1C(=O)O (stereo partly drawn) | n | n
COc1ccccc1N1CCN(C(=O)c2c(Cl)cccc2Cl)CC1 | n | n
O=C(Nc1ccc(Cl)cc1)Nc1nnc(C23CC4CC(CC(C4)C2)C3)s1 | n | n
O=C(O)CCC(=O)Nc1ccc2nn(-c3ccccc3)nc2c1 | n | n
CC(CCC(=O)Nc1nc2ccccc2s1)CC(=O)Nc1nc2ccccc2s1 (stereo not drawn) | n | n
COc1ccc(-c2nn3c(-c4ccc(OC)c(OC)c4)nnc3s2)cc1OC | 1.27 | n
